Shown are actives, neighbours in structure and some others; about 1.9% of the full set was active somewhere.
Giardia kill = Small Molecules that selectively kill Giardia lamblia: qHTS | Giardia lamblia trophozoite viability | activity change, % at 7.66 µM, hits read low | hit rate 0.15% among 340,000; in the data active = activity change below about -80%; inconclusive = between about -30% and that limit;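 note: parasites exposed to compound for two days anaerobically before the ATP read; % is set by controls: 0 for no effect and ±100 for the full control effect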
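Giardia lamblia trophozoites (100 cells/well) were incubated with compounds for 48 h at 37 deg C under anaerobic conditions. Viability was read as ATP content by one-step luminescence after 15-30 min at room temperature.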
BRCA1 expr up = qHTS Assay to Identify Small Molecule Activators of BRCA1 Expression; MCF7-BRCA1-FFLuc reporter, luminescence, 48 h; response scale: scaled: vehicle 0%, 10 µM genistein 100%; Potency, µM (titrated, usually from 46.1 µM), for inactives: at the top dose activation, hits mostly activators; hit rate 1.1% among 380,000; AID 624202, 2012; note: potency is the fitted concentration of half-maximal effect; nearly all actives have a fitted effect of over 80% in size
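Compounds are tested at multiple concentrations on MCF7 BRCA1-luciferase reporter cells seeded at 2000 per well; after 48 h, a single luminescence end-point is taken and curves fitted to the normalized data.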
RXFP1 ag = qHTS Assay for Agonists of the Relaxin Receptor RXFP1. Relaxin receptor 1 (Homo sapiens), Q9HBX9. HEK293T-RXFP1 cAMP TR-FRET, 30 min; response scale: percent of porcine relaxin response, buffer zero. Potency, µM (top dose mostly 57.5 µM), inactives show top-dose activation, most hits filed as activators. hit rate 0.3% among 370,000; note: potency is the fitted concentration of half-maximal effect; % is set by controls: 0 for no effect and ±100 for the full control effect; nearly all actives have a fitted effect of over 60% in size
Target sequence (Q9HBX9 whole entry, looked up): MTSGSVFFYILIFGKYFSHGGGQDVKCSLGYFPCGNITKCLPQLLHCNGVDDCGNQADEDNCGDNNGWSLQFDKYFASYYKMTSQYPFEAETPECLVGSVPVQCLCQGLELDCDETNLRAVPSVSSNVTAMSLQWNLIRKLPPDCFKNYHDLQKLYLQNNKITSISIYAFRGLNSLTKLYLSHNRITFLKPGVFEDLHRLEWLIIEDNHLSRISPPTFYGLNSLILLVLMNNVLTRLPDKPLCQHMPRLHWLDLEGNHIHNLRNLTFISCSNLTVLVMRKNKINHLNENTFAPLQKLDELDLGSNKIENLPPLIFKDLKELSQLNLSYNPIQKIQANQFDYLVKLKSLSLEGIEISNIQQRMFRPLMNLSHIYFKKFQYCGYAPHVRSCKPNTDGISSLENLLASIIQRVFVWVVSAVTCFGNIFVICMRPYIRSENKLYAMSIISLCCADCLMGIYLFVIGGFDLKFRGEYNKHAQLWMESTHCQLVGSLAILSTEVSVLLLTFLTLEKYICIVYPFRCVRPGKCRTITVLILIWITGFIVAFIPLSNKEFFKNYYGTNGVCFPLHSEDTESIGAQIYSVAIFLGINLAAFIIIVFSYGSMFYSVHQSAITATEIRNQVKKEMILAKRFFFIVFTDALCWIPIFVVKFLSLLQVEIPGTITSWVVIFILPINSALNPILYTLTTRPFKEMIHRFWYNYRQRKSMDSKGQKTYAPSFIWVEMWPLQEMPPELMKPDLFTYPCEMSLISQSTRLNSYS
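Agonist response is measured as cAMP accumulation in an RXFP1-transfected HEK293T line under PDE4 inhibition. Values are scaled between buffer-only and 29 nM porcine relaxin, and EC50s come from standard Hill equation fits.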
RXFP1 antagonist = qHTS Assay for Antagonists of the Relaxin Receptor RXFP1 | activity change, negative = inhibition, % at 57.5 µM | hit rate 0.59% among 350,000 | AID 1259400, 2018 | HEK293-RXFP1, relaxin-stimulated cAMP HTRF, 30 min; hits give low values;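 active = activity change of -60% or lower, but not beyond a set lower limit; inconclusive = change between -60% and -40%, or beyond the set limit; inactive = change above -40%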; note: % is set by controls: 0 for no effect and ±100 for the full control effect
NPSR antag = qHTS Assay for Antagonists of the Neuropeptide S Receptor: cAMP Signal Transduction; Q6W5P4; CHO-NPSR cells, cAMP TR-FRET, antagonist mode; Potency, µM (series often up to 38.3 µM), for inactives: at the top dose activity change, negative = inhibition, actives largely listed as inhibitors; hit rate 1% among 220,000; note: potency is the fitted concentration of half-maximal effect; % is set by controls: 0 for no effect and ±100 for the full control effect; nearly all actives have a fitted effect of over 50% in size
IL-2 act = qHTS of IL-2 Activators. IL-2 activation reporter assay, cell-based qHTS; stimulated with anti-CD3/CD4/CD28 beads; in transgenic mouse T cells. activation, % (series mostly up to about 46 µM). hit rate 0.065% among 360,000; in the data active = activation above about 50%; inconclusive = mostly about 30% to 49%; note: 0% is about no effect
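First, unstimulated transgenic mouse T cells were exposed to compound for 60 min. Next, anti-CD3/anti-CD4-coated beads with anti-CD28 were added. Finally, after 18 h at 37 degrees C, EGFP and DsRed were imaged.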
* hit, by the source's call; ? = inconclusive; nt = no result given; [ ] = dose if it differs, or a comment. Unless noted, calls come from the whole dose curve; as a rule, active = well fitted curve in the direction sought with a large enough effect; inconclusive = small, poorly fitted or top-dose-only effect, or another doubt; inactive = no such curve, though single readings can be large; an effect the other way counts as inactive or inconclusive.

SMILES	Giardia kill	BRCA1 expr up	RXFP1 ag	RXFP1 antagonist	NPSR antag	IL-2 act
Nc1ncnc2c1ncn2Cc1c(F)cccc1Cl	nt	nt	nt	-6	nt	nt
N/C(=N\OC(=O)/C=C/c1ccccc1Cl)c1ccccn1	10	-18%	-1%	-5	9%	-3
CCN1C(=O)c2ccccc2C1Nc1cccc(OCCN2CCCCC2)c1 (stereo not given)	nt	nt	nt	-7	nt	nt
COc1ccc(-c2ccc(NC(=O)c3ccc(Br)o3)cc2)nn1	-26	4µM*	27%	-12	nt	0
O=C(Nc1ccccc1)c1nnsc1S(=O)c1ccc(Cl)cc1 (stereo not given)	0	23%	0%	-105*	?	-1
CC(=O)C1=C(c2ccccc2)N(C(C)=O)n2c(nnc2C2CCCCC2)S1	nt	nt	5%	-38	nt	nt
Cc1cc(C(=O)N2C(C)CCCC2C)no1 (stereo not given)	9	-12%	2%	-10	nt	-1
O=C1C(Cl)=C(NCC2CCCO2)C(=O)N1CCc1ccccc1 (stereo not given)	-16	7.9µM*	-1%	14	-9%[46.1 µM]	1
C[C@@H]1CC=C[C@H]2[C@H]1C(=O)N(Cc1ccccc1)[C@H]2c1ccc2ccccc2c1Br	-6	-41%	0%	nt	10µM*	0
O=C(c1ccc(F)cc1)c1ccc(N2CCCCC2)cc1	8	5µM*	0%	-5	nt	0
Cn1c2c(c(=O)n(C)c1=O)C(C(F)(F)F)(C(F)(F)F)N=C(CCC1CCCCC1)N2	-20	-85%	1%	-65*	?	13
CCSc1ccc(/C(N)=N/OC(=O)c2cccs2)cn1	-9	10µM*	0%	0	nt	-3
C=CCNC(=S)NNC(=O)COc1ccc2cc(Br)ccc2c1	-9	10µM*	12%	-10	-7%	-5
O=S(=O)(c1ccc(F)cc1)N1CCN(c2nc(-c3cccs3)nc3ccccc23)CC1	12	14%	nt	nt	nt	nt
Cc1ccc(S(=O)(=O)N2CCN(c3nc(-c4cscn4)nc4ccccc34)CC2)cc1	6	0%	nt	nt	nt	nt
COc1cc(NC(=O)Cn2c(=O)n(Cc3ccccc3Cl)c(=O)c3cc(OC)c(OC)cc32)cc(OC)c1	nt	2%	25µM*	nt	nt	nt
O=C1NCCN1c1ncc([N+](=O)[O-])s1	-88*	24%	0%	nt	nt	0
CCOc1ccc2nc(Cl)c(C3CC(c4ccco4)=NN3S(C)(=O)=O)cc2c1 (stereo not given)	-2	-14%	9%	-71*	1%[7.67 µM]	-2
Cc1ccc(NC(=O)NCCc2c(C)nn(C)c2C)cc1Cl	nt	?	0%	nt	nt	nt
Clc1ccc(C2=NNC(=NCC3CCCO3)SC2)cc1 (stereo not given)	-19	2.5µM*	2%	-6	6%	0
CCOC(=O)c1c(NC(=O)CSc2n[nH]c(CNc3ccccc3)n2)sc(C)c1C	-1	-29%	-2%	?	-33%	-3
O=C(Cc1ccc(OCCc2ccccc2)cc1)NO	nt	32%	nt	nt	nt	nt
COc1ccccc1NS(=O)(=O)c1cc(N2Cc3ccccc3C2=N)ccc1N1CCOCC1	-4	-19%	2%	-3	2.5µM*	-4
Cc1ccsc1/C=C(\CC(=O)O)c1nc2ccccc2o1	25	7.9µM*	0%	11	nt	-2
Cn1cccc1-c1nc2ccc(NC(=O)c3ccc([N+](=O)[O-])cc3)cc2[nH]1	21	0%	0%	-14	-9%[46.1 µM]	-1
SMILES	Giardia kill	BRCA1 expr up	RXFP1 ag	RXFP1 antagonist	NPSR antag	IL-2 act
Nc1ccc2c(c1)C(=O)c1cc(N)c(Cl)cc1-2	17	-23%	nt	-23	nt	0
O=C(NC(Nc1nc2ccc([N+](=O)[O-])cc2s1)(C(F)(F)F)C(F)(F)F)c1ccccc1Cl	1	-62%	1%	-25	7.9µM*	-1
COc1ccc2sc(NC(C)=O)nc2c1	-3	?	-1%	3	-1%[46.1 µM]	3
Nc1[nH]c(=S)nc2nnsc12	nt	7%	nt	nt	nt	nt
CC(C)(C)c1nnc(NC(=O)C2CCN(C(=O)c3ccccc3)CC2)s1	-25	41%	nt	nt	nt	nt
c1ccc(N=c2nc(-c3ccccc3)n(-c3ccccc3)s2)cc1	9	-41%	nt	nt	nt	nt
Clc1ccc(COn2nnc3ccccc32)c(Cl)c1	-6	5.6µM*	2%	6	-12%[46.1 µM]	0
Cc1cc(C)n(-c2nc(N(c3ccccc3)c3ccccc3)nc(-n3nc(C)cc3C)n2)n1	4	-106%	1%	8	13µM*	1
Cc1ccc2nc(-c3cccc(NC(=O)c4cccc5c(Cl)cccc45)c3)oc2c1	nt	nt	1%	-2	nt	nt
CCOC(=O)c1cnn(-c2ncnc3c2oc2ccccc23)c1N	2	3.2µM*	3%	nt	-2%[46.1 µM]	-2
O=C(O)c1ccc(/C=N/Nc2nc3ccccc3[nH]2)cc1	-7	0%	-4%	21	-9%	-1
CC1CCCC(C)N1C(=O)c1cc(-c2cccs2)on1 (stereo not given)	-12	16µM*	0%	7	-2%[46.1 µM]	-1
CN(C(=O)/C=C/c1ccc2c(c1)OCO2)c1ccccc1	0	3.2µM*	1%	-7	16%	1
CCOc1ccccc1NC(=O)N1CC(C)Oc2ccc(Cl)cc21 (stereo not given)	nt	nt	1%	-83*	nt	nt
CCOC(=O)c1ccccc1-n1c(C)cc(C2N=C(N)Nc3nc4ccccc4n32)c1C (stereo not given)	-12	-8%	0%	19	13µM*	0
CCOc1ccc(C(=O)c2cn(CC(=O)Nc3ccc(OC)cc3)c3cc4c(cc3c2=O)OCO4)cc1	nt	1%	25µM*	nt	nt	nt
O=C(CCCn1c(=S)[nH]c2ccsc2c1=O)NCc1ccco1	2	2%	7%	-78*	?	-1
CN1/C(=C/C(=O)c2nc(S(C)(=O)=O)ncc2Cl)C(C)(C)c2ccccc21	3	-85%	3%	-69*	5µM*	-1
O=C(NCC1CCCO1)c1ccc2c(=O)n(CC3CCCO3)c(=S)[nH]c2c1 (stereo not given)	-2	-20%	0%	-3	-14%[46.1 µM]	0
COc1ccc(S(=O)(=O)N/N=C\c2ccc3c(c2)OCO3)c(OC)c1	-14	-40%	-2%	-11	nt	-3
O=C(CCc1nnc(CCCc2ccccc2)o1)NCCCC1CCCC1	21	13µM*	0%	14	26%	0
Nc1ccc(C(Cc2ccnc3ccccc23)Cc2ccnc3ccccc23)cc1	nt	-33%	nt	nt	nt	nt
COc1cc(/C=C/c2cc[n+](C)c3ccccc23)cc(OC)c1OC	nt	8%	nt	nt	nt	nt

Screening results deposited in PubChem by National Center for Advancing Translational Sciences (NCATS).
